Tau fibril ThT = tau fibrillization inhibition (ThT binding); 2.1% of 270,000 active; Potency, µM (series often up to 57.4 µM), for inactives: at the top dose activity, negative = inhibition, most hits filed as inhibitors; recombinant tau K18 P301L, heparin-induced fibrillization, ThT fluorescence; AID 1460; P10636; note: potency is the fitted concentration of half-maximal effect; nearly all actives have a fitted effect of over 55% in size
Target sequence (P10636 561-689 P618L limits assumed): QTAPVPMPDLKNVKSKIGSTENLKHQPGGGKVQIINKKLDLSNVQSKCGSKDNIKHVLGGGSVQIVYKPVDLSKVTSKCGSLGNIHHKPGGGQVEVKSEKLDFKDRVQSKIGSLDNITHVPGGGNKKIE
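Recombinant human tau K18 fragment […] carrying P301L, 15 uM unlabeled plus 0.24 uM Alexa 594-labeled, was fibrillized with 20 uM heparin in 100 mM sodium acetate pH 7 for 6 hr at 37 C; 30 uM ThT fluorescence read after 1 hr.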
Tau fibril FP = tau fibrillization inhibition (FP) | K18 P301L tau heparin fibrillization, Alexa594 FP, 6 h | 0.39% of 280,000 active | Potency, µM (top dose mostly 57.7 µM), for inactives: at the highest dose activity, negative = inhibition, most hits filed as inhibitors | P10636 | AID 1468; note: potency is the fitted concentration of half-maximal effect; nearly all actives have a fitted effect of over 55% in size
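K18 P301L tau (15 uM unlabeled/0.24 uM Alexa 594-labeled, final) + compound + heparin 20 uM final; 100 mM NaOAc pH 7; 6 hr 37 C; ThT 30 uM final added, 1 hr RT; FP ex 555/em 632 nm.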
Tau fluor cs = counter-screen for tau fibril formation inhibitors; tau K18 P301L (four-repeat tau fragment) Alexa594 fluorescence, heparin fibrillization; Potency, µM (titrated, usually from 57.7 µM), for the others: at the highest dose activity change, negative = decrease; 0.93% of 280,000 active; AID 1463; note: potency is the fitted concentration of half-maximal effect; nearly all actives have a fitted effect of over 55% in size
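Human K18 P301L tau (15 uM unlabeled plus 0.24 uM Alexa 594-labeled, final) in 100 mM sodium acetate pH 7 was mixed with compound and 20 uM heparin and incubated 6 hr at 37 C.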
TRb-SRC2 inh = TRbeta-SRC2 interaction inhibition; 0.065% of 280,000 active; Potency, µM (titrated, usually from 106 µM), without a hit: at the highest dose activity change, negative = inhibition, hits mostly inhibitors; TRbeta-SRC2 peptide binding, fluorescence polarization; receptor liganded with 1 µM T3;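 note: potency is the fitted concentration of half-maximal effect; plate controls were bound peptide for no effect and peptide without receptor for full effect; nearly all actives have a fitted effect of over 50% in size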
Target sequence (P10828 whole entry, looked up): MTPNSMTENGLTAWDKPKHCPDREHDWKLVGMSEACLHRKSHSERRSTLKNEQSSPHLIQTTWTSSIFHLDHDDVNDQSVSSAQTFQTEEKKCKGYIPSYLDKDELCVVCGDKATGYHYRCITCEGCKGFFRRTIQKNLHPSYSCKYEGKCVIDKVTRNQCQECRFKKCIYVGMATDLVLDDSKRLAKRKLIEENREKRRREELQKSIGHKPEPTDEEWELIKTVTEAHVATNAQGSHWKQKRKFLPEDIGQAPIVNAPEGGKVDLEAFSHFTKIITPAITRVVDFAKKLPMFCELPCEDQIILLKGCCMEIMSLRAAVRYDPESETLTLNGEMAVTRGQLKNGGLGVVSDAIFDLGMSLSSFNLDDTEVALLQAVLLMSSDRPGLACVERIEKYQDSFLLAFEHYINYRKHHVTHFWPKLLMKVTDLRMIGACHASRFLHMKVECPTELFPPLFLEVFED
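Compounds were added to 0.6 uM TRb ligand-binding domain and 20 nM Texas Red-labeled SRC2 peptide in Tris buffer containing 1 uM T3, incubated 5 hr at ambient temperature, then read by fluorescence polarization.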
PNC assembly inh = inhibitors of perinucleolar compartment assembly | AID 2417 | 3.1% of 140,000 active | PC3M PTB-GFP, PNC prevalence imaging, 16 h; active compounds read low | activity change (PNC), negative = inhibition, % at 10 µM;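 active = readout at or below -70, meaning at least 70% loss of cells showing the perinucleolar compartment, a nuclear body marking cancer cells; inconclusive = readout between -30 and a set limit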;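 note: plate controls were DMSO wells for no effect and camptothecin positive control wells for full effect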
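Compounds are pinned in duplicate onto adhered PC3M cells stably expressing GFP-tagged PTB and incubated 16 h at 37 C. Cells are then fixed, nuclei stained with Hoechst, and PNC-positive cells counted.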
TR SRC2 fluor cs = alters Texas Red total fluorescence, flagging assay interference; AID 1479; 0.29% of 280,000 active; Potency, µM (top dose mostly 106 µM), for inactives: top-dose fluorescence change, negative = quenching; TRb/SRC2 Texas Red total fluorescence interference; active = well fitted curve in either direction with a large enough effect; inconclusive = small, poorly fitted or top-dose-only effect; note: potency is the fitted concentration of half-maximal effect
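Human TRb ligand-binding domain at 0.6 uM with 20 nM Texas Red SRC2 peptide in Tris buffer containing 1 uM T3 and 5% DMSO, incubated with compound 5 h at ambient temperature. Total fluorescence (555/632 nm) calculated as parallel + 2 × perpendicular.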
* marks the source's active call; other numbers are inactive results; ? = inconclusive; · = no result shown; [ ] = dose if it differs, or a comment. Compounds with a hit are over-represented: about 4.6% of the library has one in this group of screens. Unless noted, calls come from the whole dose curve; as a rule, active = well fitted curve in the direction sought with a large enough effect; inconclusive = small, poorly fitted or top-dose-only effect, or another doubt; inactive = no such curve, though single readings can be large; an effect the other way counts as inactive or inconclusive. Unless noted, % is set by controls: 0 for no effect and ±100 for the full control effect.

SMILES	Tau fibril ThT	Tau fibril FP	Tau fluor cs	TRb-SRC2 inh	PNC assembly inh	TR SRC2 fluor cs
COCCNC(=O)Cn1c(-c2cccs2)cc2cc(Cl)ccc21	1%	2%	-4%	-20%	·	126µM*[quencher]
O=C(Nc1ccccc1C(F)(F)F)N1Cc2ccccc2Oc2ncccc21	5%	0%	-10%	2%	·	1%
O=C(CCn1c(=O)c2ccccc2n(CC(=O)NC2CCCC2)c1=O)NCCc1ccc(Cl)cc1	2%	-1%	-4%	0%	?	0%
CCCCCCCCCC(C)=O	·	·	·	7%[201 µM]	·	-4%[201 µM]
CN1C(=O)C2(NC(=O)c3ccccc3N2C)c2ccccc21 (stereo not drawn)	-1%	-1%	-2%	-1%	·	-1%
CCOC(=O)Nc1cccc(C(=O)O)c1	-11%	-2%	-5%	6%	-104*	2%
Cc1ccnc(NC(=O)COc2c(C)cc(C)cc2[N+](=O)[O-])c1	-9%	3%	-5%	0%	?	-2%
COc1ccc(/C(C)=N\NS(C)(=O)=O)c(OC)c1	0%	-5%	4%	-2%	-84*	-3%
O=C(/C=C/NNC(=O)c1ccc(Cl)cc1)c1ccccc1	22µM*	-1%	-13%	3%	·	0%
CN(C(=O)COC(=O)c1ccc(Cl)cc1N)C1CCCCC1	0%	-2%	-2%	-1%	·	-6%
CC(=O)Nc1ccc(S(=O)(=O)NC2=NCN(CCOC(=O)c3ccccc3)CN2)cc1	-4%	4%	-4%	9%	?	-1%
Cc1ccc(CN(c2ccc(C(=O)N3CCCC3)cc2)S(C)(=O)=O)cc1	0%	7%	-1%	2%	-83*	2%
COc1ccc(C2CC(=O)c3cc(-c4nc(-c5cccc([N+](=O)[O-])c5)cs4)c(=O)n(-c4ccccc4)c3C2)cc1 (stereo not drawn)	5%	-9%	?	1%	·	-9%
COc1ccccc1Nc1nc(-c2ccccc2)c(CC(=O)O)s1	-19%	9%	-17%	1%	·	-2%
COc1cc(/C=N/Nc2nnc3c(n2)[nH]c2ccccc23)ccc1O	0.71µM*	6%	-24%	8%	-15	1%
C=CCN1C(=O)N/C(=C/c2ccc(C)o2)C1=O	25µM*	?	-13%	-27%	?	16%
C(=N\Nc1nn[nH]n1)/c1ccccc1	-11%	1%	-7%	-3%	34	-3%
COC(=O)c1ccccc1N=Nc1c(N)n[nH]c1N	?	8%	-13%	-4%	·	0%
CC1(C)CC(=O)C2=C(C1)NC1=C(C(=O)c3ccccc31)C2c1ccc(O)cc1 (stereo not drawn)	18µM*	14%	?	-1%	-13	-6%
CCCn1c(CN(C)Cc2ccccc2)nc2c1c(=O)n(C)c(=O)n2C	-7%	5%	1%	4%	-22	-2%
Cc1ccccc1N=C1N=C(N)c2ccccc21	-17%	-9%	-2%	-3%	-96*	0%
Cc1ccc(SCCc2cc[n+](CC(=O)c3ccccc3)cc2)cc1	-18%	-3%[2.34 µM]	-14%	6%	·	0%
CN(C)c1ccc2c(O)cc(=O)n(C)c2c1	25µM*	22µM*	-27%	?	-21	-5%
CCOC(=O)c1ccc(NC(=O)COC)cc1	-17%	0%	-1%	4%	-89*	-2%
COc1cc(NC(=O)N2c3ccccc3Sc3ccccc32)cc(OC)c1	-2%	-10%	-21%	2%	·	-2%
SMILES	Tau fibril ThT	Tau fibril FP	Tau fluor cs	TRb-SRC2 inh	PNC assembly inh	TR SRC2 fluor cs
C[C@H]1C(c2ccccc2)=NN(c2ccccc2)[C@@H]1CO	?	?	?	-2%[201 µM]	·	1%[201 µM]
CN1C2CCC1CC(OC(=O)c1c[nH]c3ccccc13)C2 (stereo not drawn)	-3%	-3%	-9%	-2%	-89*	-2%
CCOc1c(Cl)cc(CNc2ccc(N3CCCC3)cc2)cc1OC	3.2µM*	7.9µM*	?	?	·	11%
O=C(CN1CCSCC1)N/N=C/c1ccc(F)c(F)c1	-4%	3%	-9%	5%	-113*	0%
O=[N+]([O-])c1cc(C(F)(F)F)cc([N+](=O)[O-])c1NN=C1CCCCC1	13µM*	?	?	0%	-3	-11%
O=C(CSc1nnc(COc2ccccc2)n1-c1ccccc1)c1ccccc1	?	5%	-15%	1%	-15	0%
COc1ccc2c(CC(=O)Nc3ccc(OC)c(NS(=O)(=O)c4ccc(F)cc4)c3)coc2c1	-6%	-13%	-27%	-16%	-127*	-1%
CN(C)/C=C1\C(=O)N(c2ccc([N+](=O)[O-])cc2)N=C1c1ccccc1	18µM*	?	?	-3%	1	-4%
O=C(O)CNC(=O)C1COc2ccccc2O1 (stereo not drawn)	12%	4%	5%	-4%	16	3%
CC(=O)c1ccc(N2CCN(S(=O)(=O)c3ccc4[nH]c5c(c4c3)CCCCC5)CC2)cc1	-13%	-7%	?	6%	·	-1%
CCOc1ccc(NC(=O)N2CC=C(c3c[nH]c4ccccc34)CC2)cc1	4.5µM*	-8%	16µM*[quencher]	1%	·	-1%
COC(=O)C1=C(C)N(Cc2ccccc2)C(=O)/C1=C\c1ccco1	16µM*	-12%	?	-14%	·	1%
O=C(N/N=C/c1cccc([N+](=O)[O-])c1)c1nc2ccccc2c(=O)[nH]1	-2%	7%	1%	-2%	·	2%
COc1ccc(OC)c(S(=O)(=O)Nc2ccc(O)c3ccccc23)c1	25µM*	?	28µM*[quencher]	-11%	?	-1%
CCOC(=O)C1=C(c2ccccc2)Nc2ncnn2C1c1cc(OC)ccc1OC (stereo not drawn)	6%	1%	0%	8%	-25	0%
O=C(Nc1cccc(-c2csc(Nc3ccccc3)n2)c1)c1ccccc1	?	2%	13µM*[quencher]	-6%	·	-2%
N=C(N)SCc1cn(-c2ccccc2)nc1-c1ccc(Br)cc1	?	?	-28%	-2%	·	-1%

Bioassay records deposited in PubChem by National Center for Advancing Translational Sciences (NCATS).
